Results published in PubChem BioAssay (NCATS).
Inconclusive results are not listed. Unmarked numbers belong to inactive results. Activity calls are given as the source filed them. Calls come from the whole dose curve; as a rule, active = well fitted cell-killing curve with a large enough effect; inconclusive = small, poorly fitted or top-dose-only effect, or effect the other way; inactive = no such curve, though single readings can be large or run the other way. Starred links: 1 amine or outer side, 2 acyl side, 3 side chain; linkers in the order of their positions; H or OH if unused. Positions of bridges follow the written chain, without caps; N, C: chain ends. Non-standard residues stand in square brackets, D forms with d. Residues, ends and D or L forms follow the SMILES beside them. Chains are numbered I, II in the order given. Actinocin(9to1) = Cc1c2oc3c(C)ccc(C(=O)[*:1])c3nc-2c(C(=O)[*:2])c(N)c1=O; NMeV = CN[CH](C(=O)O)C(C)C; Sar = CNCC(=O)O

Experiment: Quantitative High-Throughput drug screen in 47 multiple myeloma cell lines against the NCATS MIPE library collection: OCIMY5_PLB cell viability assay (AID 1918988); note: nearly all actives have a fitted effect of over 65% in size
Conditions: OCI-MY5 myeloma viability, ATP luminescence, 48 h; series mostly up to 45.8 µM; viability, % of control: at the top concentration
Procedure, shortened: (§1)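 Myeloma cells (500/well) treated with MIPE 4.0 compounds for 48 h at 37 °C, 5% CO2. Viability read as ATP via CellTiter-Glo luminescence after 5 min at RT; DMSO-only wells = 100%, media-only = 0% viability.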
Potency is the fitted concentration of half-maximal effect.

| Compound | Potency | viability, % of control |
| --- | --- | --- |
| O=C(Nc1cccc(Nc2ncc(Br)c(NCCc3cnc[nH]3)n2)c1)N1CCCC1 | 14800 nM (active) | – |
| C=CCNc1c(O)cc2c(O)c1C[C@@H](C)C[C@H](OC)[C@@H](O)[C@@H](C)C=C(C)[C@H](OC(N)=O)[C@@H](OC)C=CC=C(C)C(=O)N2 | 235 nM (active) | – |
| CCS(=O)(=O)Nc1ccc2[nH]c(O)c(C(=Nc3ccc(CN4CCCCC4)cc3)c3ccccc3)c2c1 | 2090 nM (active) | – |
| CCN(CC)CCNC(=O)c1c(C)[nH]c(C=C2C(=O)Nc3ccc(F)cc32)c1C | 8550 nM (active) | – |
| O=C1NC(=O)[C@@H](c2cn3c4c(cccc24)CCC3)[C@H]1c1c[nH]c2ccccc12 | 132 nM (active) | – |
| COC1=C2C[C@@H](C)C[C@H](OC)[C@@H](O)[C@@H](C)C=C(C)[C@H](OC(N)=O)[C@@H](OC)C=CC=C(C)C(=O)NC(=CC1=O)C2=O | 37.2 nM (active) | – |
| NC(=NCCCCCCN=C(N)N=C(N)Nc1ccc(Cl)cc1)N=C(N)Nc1ccc(Cl)cc1 | 8330 nM (active) | – |
| Nc1nc(N)c2nc(-c3cccc(O)c3)c(-c3cccc(O)c3)nc2n1 | 18700 nM (active) | – |
| CC(C)C[C@H](NC(=O)[C@@H](NC(=O)c1cccc(-c2ccccc2)n1)[C@@H](C)O)B(O)O | 13.2 nM (active) | – |
| O=C1CSC(=O)N1C(CCc1ccncc1)COc1ccc(-c2cccc([N+](=O)[O-])c2)cc1 (stereo unspecified) | 2350 nM (active) | – |
| C#C[C@]1(O)CC[C@@H]2[C@@H]3CCC4=CC(=O)CC[C@@H]4[C@H]3CC[C@@]21CC | 18700 nM (active) | – |
| CC(=O)O[C@@]12CO[C@H]1C[C@H](O)[C@@]1(C)C(=O)[C@H](O)C3=C(C)[C@@H](OC(=O)C(O)[C@@H](NC(=O)OC(C)(C)C)c4ccccc4)C[C@@](O)([C@@H](OC(=O)c4ccccc4)[C@@H]21)C3(C)C (stereo partly specified) | – | 26.8% |
| C[C@H](NCc1ccc(OCc2cccc(F)c2)cc1)C(N)=O | 7430 nM (active) | – |
| C[C@@]12C(=O)OC(=O)[C@@]1(C)C1CCC2O1 | 2960 nM (active) | – |
| Cc1c2oc3c(C)ccc(C(=O)NC4C(=O)NC(C(C)C)C(=O)N5CCCC5C(=O)N(C)CC(=O)N(C)C(C(C)C)C(=O)OC4C)c3nc-2c(C(=O)NC2C(=O)NC(C(C)C)C(=O)N3CCCC3C(=O)N(C)CC(=O)N(C)C(C(C)C)C(=O)OC2C)c(N)c1=O (stereo unspecified) (I: TVP[Sar][NMeV] / II: TVP[Sar][NMeV]; ester I:1-I:C, II:1-II:C; linker I:N-II:N via Actinocin(9to1); configuration not given here) | – | 3.54% |
| CC(C)c1cnn2c(NCc3ccccc3)cc(NCCCCCCN)nc12 | 6620 nM (active) | – |
| CC(C=CC(=O)NO)=C[C@@H](C)C(=O)c1ccc(N(C)C)cc1 | 166 nM (active) | – |
| CN1[C@H]2CC(OC(=O)[C@@H](CO)c3ccccc3)C[C@H]1[C@H]1O[C@H]12 (stereo partly specified) | – | 171% [at 23.2 µM] |
| c1ccc(CNc2nc(NCc3ccccc3)c3ccccc3n2)cc1 | 20900 nM (active) | – |
| CN(C)c1ccc2cc(C(=O)N[C@@H](CCCN=C(N)CCl)C(=O)NCc3ccccc3)ccc2c1 | 4180 nM (active) | – |
| COc1cccc2c1C(=O)c1c(O)c3c(c(O)c1C2=O)C[C@@](O)(C(=O)CO)C[C@H]3O[C@H]1C[C@H](N)[C@H](O)[C@H](C)O1 | 166 nM (active) | – |
| CCC(C(=O)O)C1CCC(C)C(C(C)C(O)C(C)C(=O)C(CC)C2OC3(C=CC(O)[C@@]4(CC[C@](C)(C5CC[C@@](O)(CC)C(C)O5)O4)O3)C(C)CC2C)O1 (stereo partly specified) | 372 nM (active) | – |
| CCC(C=C[C@@H]1OC(=O)C=C[C@H]1C)=C[C@H](C)CC=CC(C)=C[C@@H](C)C(=O)[C@@H](C)[C@H](O)[C@@H](C)CC(C)=CC(=O)O | 9.8 nM (active) | – |
| CC(C)C[C@H](NC(=O)CNC(=O)c1cc(Cl)ccc1Cl)B1OC(=O)CC(CC(=O)O)(C(=O)O)O1 (stereo partly specified) | 26.4 nM (active) | – |
| COc1cc2c(cc1OC)[C@@H]1C(=O)c3ccc4c(c3O[C@@H]1CO2)C=CC(C)(C)O4 | 148 nM (active) | – |

Experiment: Quantitative High-Throughput drug screen in 47 multiple myeloma cell lines against the NCATS MIPE library collection: OPM1_PLB cell viability assay (AID 1918989); note: nearly all actives have a fitted effect of over 40% in size
Conditions: CellTiter-Glo, 48 h; series mostly up to 45.8 µM; viability (% of control): at the top concentration
Procedure, shortened: as §1

| Compound | Potency | viability (% of control) |
| --- | --- | --- |
| CCc1ccc(C(=O)Nc2cc(CN3CCN(C)CC3)cc(C(F)(F)F)c2)cc1C#Cc1cnc2ccnn2c1 | 7430 nM (active) | – |
| C=CC[C@@H]1C=C(C)C[C@H](C)C[C@H](OC)[C@H]2O[C@@](O)(C(=O)C(=O)N3CCCC[C@H]3C(=O)O[C@H](C(C)=C[C@@H]3CC[C@H](O)[C@H](OC)C3)[C@@H](C)[C@@H](O)CC1=O)[C@@H](C)C[C@@H]2OC | 2640 nM (active) | – |
| CO[C@@H]1[C@@H](O)[C@H](O)[C@@H](n2c3c(Cl)cccc3c3c4c(c5c6cccc(Cl)c6[nH]c5c32)C(=O)NC4=O)O[C@@H]1CO | 2090 nM (active) | – |
| Cc1cc(O)c2c(c1)C(=O)c1cccc(O)c1C2=O | – | 130% |
| Cn1cnc(=N)c2[nH]cnc21 | 66.2 nM (active) | – |
| CC(C)N1[N]C(=C2C=c3cc(O)ccc3=N2)c2c(N)ncnc21 | 296 nM (active) | – |
| COc1cc(C=CC(=O)CC(=O)C=Cc2ccc(O)c(OC)c2)ccc1O | 3820 nM (active) | – |
| CCC[C@H]1C[C@H](C(=O)N[C@@H]([C@@H]2O[C@@H](SC)[C@@H](O)[C@@H](O)[C@@H]2O)[C@H](C)Cl)N(C)C1 | – | 130% |
| C=CC(=O)Nc1ccc2ncnc(Nc3ccc(OCc4cccc(F)c4)c(Cl)c3)c2c1 | 209 nM (active) | – |
| O=C(Nc1cccc(Nc2ncc(Br)c(NCCc3cnc[nH]3)n2)c1)N1CCCC1 | 1870 nM (active) | – |
| C[C@@H]1CC[C@@]2(OC1)OC1CC3C4CC=C5CC(O)CCC5(C)C4CCC3(C)C1[C@@H]2C (stereo partly specified) | – | 146% |
| CCS(=O)(=O)Nc1ccc2[nH]c(O)c(C(=Nc3ccc(CN4CCCCC4)cc3)c3ccccc3)c2c1 | 332 nM (active) | – |
| CCN(CC)CCNC(=O)c1c(C)[nH]c(C=C2C(=O)Nc3ccc(F)cc32)c1C | 1520 nM (active) | – |
| COC1=C2C[C@@H](C)C[C@H](OC)[C@@H](O)[C@@H](C)C=C(C)[C@H](OC(N)=O)[C@@H](OC)C=CC=C(C)C(=O)NC(=CC1=O)C2=O | 418 nM (active) | – |
| NC(=NCCCCCCN=C(N)N=C(N)Nc1ccc(Cl)cc1)N=C(N)Nc1ccc(Cl)cc1 | 2640 nM (active) | – |
| Nc1nc(N)c2nc(-c3cccc(O)c3)c(-c3cccc(O)c3)nc2n1 | 9350 nM (active) | – |

| Compound | Potency | viability (% of control) |
| --- | --- | --- |
| CC(C)C[C@H](NC(=O)[C@@H](NC(=O)c1cccc(-c2ccccc2)n1)[C@@H](C)O)B(O)O | 13.2 nM (active) | – |
| O=C1CSC(=O)N1C(CCc1ccncc1)COc1ccc(-c2cccc([N+](=O)[O-])c2)cc1 (stereo unspecified) | 16600 nM (active) | – |
| CC(=O)O[C@@]12CO[C@H]1C[C@H](O)[C@@]1(C)C(=O)[C@H](O)C3=C(C)[C@@H](OC(=O)C(O)[C@@H](NC(=O)OC(C)(C)C)c4ccccc4)C[C@@](O)([C@@H](OC(=O)c4ccccc4)[C@@H]21)C3(C)C (stereo partly specified) | – | 55% |
| C[C@H](NCc1ccc(OCc2cccc(F)c2)cc1)C(N)=O | 2640 nM (active) | – |
| C[C@@]12C(=O)OC(=O)[C@@]1(C)C1CCC2O1 | 372 nM (active) | – |
| Cc1c2oc3c(C)ccc(C(=O)NC4C(=O)NC(C(C)C)C(=O)N5CCCC5C(=O)N(C)CC(=O)N(C)C(C(C)C)C(=O)OC4C)c3nc-2c(C(=O)NC2C(=O)NC(C(C)C)C(=O)N3CCCC3C(=O)N(C)CC(=O)N(C)C(C(C)C)C(=O)OC2C)c(N)c1=O (stereo unspecified) (I: TVP[Sar][NMeV] / II: TVP[Sar][NMeV]; ester I:1-I:C, II:1-II:C; linker I:N-II:N via Actinocin(9to1); configuration not given here) | – | 2.4% |
| CC(C)c1cnn2c(NCc3ccccc3)cc(NCCCCCCN)nc12 | 18700 nM (active) | – |
| CC(C=CC(=O)NO)=C[C@@H](C)C(=O)c1ccc(N(C)C)cc1 | 332 nM (active) | – |
| CN1[C@H]2CC(OC(=O)[C@@H](CO)c3ccccc3)C[C@H]1[C@H]1O[C@H]12 (stereo partly specified) | – | 145% [at 23.2 µM] |
| c1ccc(CNc2nc(NCc3ccccc3)c3ccccc3n2)cc1 | 7430 nM (active) | – |
| CN(C)c1ccc2cc(C(=O)N[C@@H](CCCN=C(N)CCl)C(=O)NCc3ccccc3)ccc2c1 | 7430 nM (active) | – |
| COc1cccc2c1C(=O)c1c(O)c3c(c(O)c1C2=O)C[C@@](O)(C(=O)CO)C[C@H]3O[C@H]1C[C@H](N)[C@H](O)[C@H](C)O1 | 526 nM (active) | – |
| CCC(C=C[C@@H]1OC(=O)C=C[C@H]1C)=C[C@H](C)CC=CC(C)=C[C@@H](C)C(=O)[C@@H](C)[C@H](O)[C@@H](C)CC(C)=CC(=O)O | 31.1 nM (active) | – |
| CC(C)C[C@H](NC(=O)CNC(=O)c1cc(Cl)ccc1Cl)B1OC(=O)CC(CC(=O)O)(C(=O)O)O1 (stereo partly specified) | 37.2 nM (active) | – |
| COc1cc2c(cc1OC)[C@@H]1C(=O)c3ccc4c(c3O[C@@H]1CO2)C=CC(C)(C)O4 | 10500 nM (active) | – |
